Compounds with a hit are over-represented: about 7.8% of the library has one in this group of screens.
NOMO-1 viab = STK33 inhibitor candidate reducing NOMO-1 cell viability. NOMO-1 AML viability, CellTiter-Glo luminescence, 72 h. inhibition, % (no concentration beside the values). 7.5% of 37,000 active. AID 2330; in the data active = inhibition above about 80%; inconclusive = no clear call, values can overlap the other calls
MITF inh = MITF inhibition | TRPM1 promoter luciferase, luminescence, 24 h | inhibition, % (test concentration not listed) | 0.28% of 37,000 active | AID 2240; in the data active = inhibition above about 85%; inconclusive = no clear call, values can overlap the other calls; inactive = below about 68%;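 also: human melanocyte line stably carrying TRPM1 promoter luciferase reporter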
Hedgehog inh = blocks Sonic Hedgehog signaling; 2.1% of 22,000 active; inhibition, % (test concentration not listed); Shh-LIGHT2 Gli-luciferase reporter, 30 h;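 active = mean inhibition across valid replicates above about 65%, limit read from the data; inconclusive = mean under the limit, yet half or more replicates past it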;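 also: pathway switched on by Shh-conditioned medium diluted 1 in 25 in low serum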
* = called active by the depositor; u = inconclusive; x = no result given.

SMILES	NOMO-1 viab	MITF inh	Hedgehog inh
C[C@H]1CN([C@@H](C)CO)C(=O)c2cc(NC(=O)Nc3ccc(C(F)(F)F)cc3)ccc2O[C@H]1CN(C)C(=O)NC1CCCCC1	103.4*	35.6	-14.5
NC(=O)c1ccc(NCc2cccnc2)c([N+](=O)[O-])c1	27.7	-19.1	x
C[C@@H]1CN([C@H](C)CO)C(=O)Cc2cc(NC(=O)C3CCCCC3)ccc2O[C@H]1CN(C)Cc1ccc(Oc2ccccc2)cc1	80.6*	53.1	35.0
NC(=O)CSc1nnc(-c2cccs2)n1-c1ccccc1	0.4	3.4	x
COC(Cc1nc2ccccc2s1)C(=O)O (stereo unspecified)	u	-4.0	x
CC(=O)N[N+]1=C(N)c2ccccc2C1	-4.1	-0.6	-37.6
Cc1ccnc(SCC(=O)Nc2ccccc2C)n1	22.4	-8.8	x
Cc1cc(C)c(C#N)c(Sc2ncnc3c2nnn3Cc2ccccc2)n1	116.1*	71.2	x
CCOc1cc(C)c(Cl)cc1S(=O)(=O)n1cnc2ccccc21	22.9	-28.4	x
COC(=O)c1c(NC(=O)c2ccccc2N(C)S(=O)(=O)c2ccccc2)sc2c1CCCC2	117.1*	48.1	x
CCOC(=O)c1ccc(NC(=O)Cn2cc(C#N)c3ccccc32)cc1	29.1	18.5	x
COc1ccc(N=C(CCCN2C(=O)c3ccccc3C2=O)C2=C(O)CC(C)(C)CC2=O)cc1	11.9	-7.8	8.0
C[C@H](CO)N1C[C@H](C)[C@@H](CN(C)Cc2ccc(Cl)c(Cl)c2)Oc2c(NC(=O)Nc3ccc(C(F)(F)F)cc3)cccc2C1=O	108.6*	1.7	-34.6
Nc1ncnc2c1c(I)cn2C1OC(CO)C(O)C1O (stereo unspecified)	114.5*	87.6*	44.0
O=[N+]([O-])c1ncn(Cc2ccccn2)n1	-16.7	-4.2	x
C[C@@H]1CN([C@@H](C)CO)C(=O)c2cc(NC(=O)Nc3ccc4c(c3)OCO4)ccc2O[C@@H]1CN(C)Cc1ccc(C(F)(F)F)cc1	90.5*	4.1	x
CCOC(=O)[C@H](CCc1ccccc1)N[C@H](C)C(=O)N1C2CCCCC2C[C@H]1C(=O)O (stereo partly specified)	-22.1	-45.6	-0.6
CC1(C)CC[C@]2(C(=O)O[C@@H]3O[C@H](CO[C@@H]4O[C@H](CO)[C@@H](O)[C@H](O)[C@H]4O)[C@@H](O)[C@H](O[C@@H]4O[C@H](CO)[C@@H](O)[C@H](O)[C@H]4O)[C@H]3O)CC[C@]3(C)C(=CCC4[C@@]5(C)CC[C@H](O)[C@@](C)(C(=O)O)C5CC[C@]43C)C2C1 (stereo partly specified)	-7.1	10.9	-14.1
CCN(CC)S(=O)(=O)c1ccc(OC)c(NC(=O)c2cccnc2)c1	1.7	-17.1	x
COc1cccc(NC(=O)CSc2nc3ccccc3c(=O)n2-c2ccc(Br)cc2)c1	55.8	-16.8	x
COc1cc(/C=C2/SC(=Nc3cc(C)cc(C)c3)NC2=O)cc(Br)c1OC	119.8*	10.3	5.9
COc1ccc(S(=O)(=O)Nc2ccc3c(c2)C(=O)N([C@@H](C)CO)C[C@@H](C)[C@H](CN(C)Cc2ccc(Oc4ccccc4)cc2)O3)cc1	108.0*	36.8	x
COc1ccc(C(=O)CSc2ncnc3sc4c(c23)CCCC4)cc1	27.1	20.7	x
C[C@H]1CN([C@@H](C)CO)C(=O)c2cccc(NC(=O)c3ccc(-c4nccs4)cc3)c2O[C@H]1CN(C)S(=O)(=O)c1ccc(Cl)cc1	8.6	-16.2	93.5*
C=C1C(=O)O[C@@H]2/C=C(\C)[C@@H](OC(=O)C(O)C(C)C)C/C=C(/C)C[C@@H](OC(=O)/C(=C/CO)CO)[C@@H]12 (stereo partly specified)	121.4*	-5.2	-2.1
SMILES	NOMO-1 viab	MITF inh	Hedgehog inh
c1ccc(Cn2c3ccccc3n3c(SCc4nc5ccccc5[nH]4)nnc23)cc1	6.9	14.6	x
CCOC(=O)CSc1nc(-c2ccccc2)nc2sc3c(c12)CCCC3	10.1	-66.3	x
C[C@H]1CN([C@@H](C)CO)C(=O)Cc2cc(NS(=O)(=O)c3ccc(Cl)cc3)ccc2O[C@H]1CN(C)Cc1ccc2c(c1)OCO2	29.5	-13.6	26.5
C=C(CCCCCCCC(=O)O)C(=O)OC	20.1	-3.4	-16.4
C[C@H]1CN([C@@H](C)CO)C(=O)c2cccc(NC(=O)c3cnccn3)c2O[C@H]1CN(C)Cc1ccc(C(=O)O)cc1	7.7	-4.4	-8.9
COc1ccc2nc(SCC(=O)NC3CCCC3)[nH]c2c1	25.4	0.9	x
